Measurements taken from PubChem BioAssay (Tox21).
Values joined by “and” are separate entries in the source; they are usually repeats but may differ in a detail not shown here. Equal entries are not always repeated. Inconclusive results are not listed. Some compounds were tested as several samples or in several runs, with calls that do not always agree. Active and inactive are the calls of the source. Unless noted, the call rests on the fitted dose curve; in most records, active means well fitted curve in the direction sought with a large enough effect in the repeat runs; inconclusive means weak or mixed curves; inactive means no such curve, though single readings can be large; an effect the other way counts as inactive or inconclusive.

Columns and labels:
[1] = qHTS assay to identify small molecule antagonists of the estrogen receptor beta (ER-beta) signaling pathway - cell viability counter screen (AID 1259382); further: nearly all actives have a fitted effect of over 55% in size; further: potency means the concentration at half of the fitted maximal effect;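 on activity change, negative = cytotoxicity: HEK293T cells carrying ER-beta-UAS-bla reporter stimulated with estradiol; series mostly up to about 92 µM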
How it was run: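 Readout: luminescence, CellTiter-Glo, same wells as bla assay. System: ER-beta-UAS-bla GripTite HEK293T, 2% charcoal-stripped FBS. Exposure: compounds plus 1nM 17-beta-estradiol, 16 hr, 37C.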

[2] = molecular target: Estrogen receptor (Homo sapiens) (UniProt P03372); assay: qHTS assay to identify small molecule agonists of the estrogen receptor alpha (ER-alpha) signaling pathway in the presence of an antagonist (AID 1259383; calls by dose curve; further: nearly all actives have a fitted effect of over 15% in size; further: potency means the concentration at half of the fitted maximal effect; on activation: top concentration of the series differs between compounds)
How it was run: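 Quantitative HTS confirmation: compounds titrated at 15 concentrations onto estrogen-deprived VM7Luc4E2 cells carrying a four-ERE luciferase construct, with ICI-182,780 present at 10.0nM final. Signal is luminescence after 22hr exposure.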

[3] = qHTS assay to identify small molecule agonists or antagonists of the thyroid stimulating hormone receptor (TSHR) signaling pathway - wild type cell line counter screen (AID 1259384; calls by dose curve; further: potency means the concentration at half of the fitted maximal effect)
How it was run: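 Counter screen in untransfected Hek293: compounds (15-point titration, triplicate) plus phosphodiesterase inhibitor Ro20-1724 added after 18 h plating; 30 min RT. Intracellular cAMP via competitive d2/cryptate immunoassay, 1 h incubation.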

[4] = molecular target: Thyrotropin receptor (Homo sapiens) (UniProt P16473); assay: qHTS assay to identify small molecule antagonists of the thyroid stimulating hormone receptor (TSHR) signaling pathway (AID 1259385; calls by dose curve; further: nearly all actives have a fitted effect of over 20% in size; further: potency means the concentration at half of the fitted maximal effect)
How it was run: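 Antagonist mode: compound-treated TSHR-expressing HEK293 cells were stimulated with 1.5 ng/mL TSH (final) in presence of Ro20-1724 for 30 min at RT. HTRF cAMP detection after 1 h; each compound tested at 15 concentrations, triplicate.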

[5] = qHTS assay to identify small molecule agonists of the estrogen receptor alpha (ER-alpha) signaling pathway in the presence of an antagonist - cell viability counter screen (AID 1259386);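 further: cells exposed to compounds for 22 h at 37 °C before the viability read; nearly all actives have a fitted effect of over 30% in size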; further: potency means the concentration at half of the fitted maximal effect; on activity change, negative = cytotoxicity: series mostly up to about 92 µM
How it was run: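 The test measures whether compounds kill ER-alpha reporter cells (VM7Luc4E2) under antagonist co-treatment (ICI-182,780, 10.0nM). Fluorescence from CellTiter-Fluor is read after a 22hr exposure.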

[6] = molecular target: Progesterone receptor (Homo sapiens) (UniProt P06401); assay: qHTS assay to identify small molecule agonists of the progesterone receptor (PR) signaling pathway (AID 1346784; calls by dose curve; further: nearly all actives have a fitted effect of over 30% in size; further: potency means the concentration at half of the fitted maximal effect)
How it was run: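 Agonist mode, quantitative HTS format in a HEK 293T line expressing a UAS-controlled beta-lactamase reporter; 16 hr compound exposure at 37C in 2% charcoal-stripped FBS, then LiveBLAzer B/G FRET fluorescence.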

[7] = qHTS assay to identify small molecule antagonists of the progesterone receptor (PR) signaling pathway - cell viability counter screen (AID 1346798); further: nearly all actives have a fitted effect of over 50% in size; further: potency means the concentration at half of the fitted maximal effect; on activity change, negative = cytotoxicity: series mostly up to about 92 µM
How it was run: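 Same-well multiplex: after 16 hr at 37C with compound and R5020 stimulation, HEK293T cells carrying a UAS-bla reporter received LiveBLAzer substrate (2 hr RT), then CellTiter-Glo (30 min RT) for luminescent viability.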

[8] = qHTS assay to identify small molecule antagonists of the TGF-beta/Smad signaling pathway - cell viability counter screen (AID 1346824); further: nearly all actives have a fitted effect of over 50% in size; further: potency means the concentration at half of the fitted maximal effect
How it was run: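 Cytotoxicity counter-screen run in the same wells as the beta-lactamase Smad reporter read: CellTiter-Glo luminescence after 30 min at room temperature. HEK 293T SBE-bla cells had 5 hr compound exposure at 37 C with TGF-beta1 (0.25 ng/mL stock).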

[9] = qHTS assay to identify small molecule agonists of the TGF-beta/Smad signaling pathway - cell viability counter screen (AID 1346829); further: nearly all actives have a fitted effect of over 45% in size; further: potency means the concentration at half of the fitted maximal effect; on activity change, negative = cytotoxicity: top concentration of the series differs between compounds
How it was run: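 Here the cytotoxicity of library compounds is measured in SBE-bla HEK 293T cells treated for 5 hr, using CellTiter-Glo added to wells already read for the beta-lactamase reporter.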

[10] = qHTS assay to identify small molecule agonists of the TGF-beta/Smad signaling pathway (AID 1346859; active means well fitted activation curve with a large enough effect in the signal ratio in the repeat runs, not every such curve was filed as active; the % refers to the signal ratio; further: series mostly up to about 77 µM)
How it was run: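 Smad-responsive beta-lactamase reporter cells (HEK 293T) received compounds from DMSO stocks after overnight attachment, were incubated 5 hr, then treated 2 hr with FRET substrate before dual-emission fluorescence measurement (405 nm excitation).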

[11] = molecular target: Thyrotropin-releasing hormone receptor (Homo sapiens) (UniProt P34981); assay: qHTS assay to identify small molecule antagonists of the thyrotropin-releasing hormone receptor (TRHR) signaling pathway (AID 1346877; active means well fitted inhibition curve with a large enough effect in the repeat runs, not every such curve was filed as active; further: series mostly up to about 51 µM)
How it was run: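 Overnight-plated (18 h, 37 °C) HEK293 cells expressing TRHR were dye-loaded 2 h, treated with compound, then stimulated with TRH at 1 nM final. Fluorescence intensity was captured every second for 3 min.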

[12] = molecular target: Thyrotropin-releasing hormone receptor (Homo sapiens) (UniProt P34981); assay: qHTS assay to identify small molecule agonists of the thyrotropin-releasing hormone receptor (TRHR) signaling pathway (AID 1346891; calls by dose curve;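 further: HEK293 cells expressing TRHR with calcium dye readout; series mostly up to about 58 µM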)
How it was run: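 Agonist-mode calcium mobilisation screen: TRHR-transfected HEK293 cells cultured overnight (18 h), dye-loaded for 2 h at 37 °C, exposed to compounds, and monitored by fluorescence for 3 min.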

[13] = Human pregnane X receptor (PXR) small molecule agonists, qHTS cell viability counter screen (AID 1346977); further: nearly all actives have a fitted effect of over 50% in size; further: potency means the concentration at half of the fitted maximal effect
How it was run: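 Measures live-cell protease fluorescence (CellTiter-Fluor) in PXR-Luc HepG2 cells treated 24hr with compounds at 37C. Cells had 5hr to attach before pin transfer of DMSO solutions.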

[14] = qHTS assay to identify small molecule agonists of the androgen receptor (AR) signaling pathway in the presence of an antagonist - cell viability counter screen (AID 1259379); further: nearly all actives have a fitted effect of over 25% in size; further: potency means the concentration at half of the fitted maximal effect;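 on activity change, negative = cytotoxicity: MDA-kb2 human breast cancer cells carrying an MMTV luciferase reporter; series mostly up to about 92 µM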
How it was run: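 MDA-kb2 viability measured by CellTiter-Fluor fluorescence in the same wells as the luciferase signal; nilutamide 3.0uM final; 15-point compound titration; 16 hr at 37C.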

[15] = qHTS assay to identify small molecule agonists of the estrogen receptor beta (ER-beta) signaling pathway - cell viability counter screen (AID 1259380); further: nearly all actives have a fitted effect of over 30% in size; further: potency means the concentration at half of the fitted maximal effect
How it was run: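 Measured: luminescence from CellTiter-Glo after 30 min at room temperature, added to wells already read for the LiveBLAzer FRET reporter (2 hr substrate); ER-beta-UAS-bla HEK293T cells had 16 hr compound treatment at 37C, 5% CO2.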

[16] = qHTS assay to identify small molecule agonists of the progesterone receptor (PR) signaling pathway - cell viability counter screen (AID 1346799; calls by dose curve; further: nearly all actives have a fitted effect of over 45% in size; further: potency means the concentration at half of the fitted maximal effect)
How it was run: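 Counter screen for cytotoxicity: compound-treated PR-UAS-bla HEK293T cells (16 hr, 37C, 5% CO2) were assayed with CellTiter-Glo, luminescence measured after 30 min at room temperature.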

[17] = molecular target: Progesterone receptor (Homo sapiens) (UniProt P06401); assay: qHTS assay to identify small molecule antagonists of the progesterone receptor (PR) signaling pathway (AID 1346795; active means well fitted inhibition curve with a large enough effect in the signal ratio in the repeat runs, not every such curve was filed as active; the % refers to the signal ratio; further: potency means the concentration at half of the fitted maximal effect)
How it was run: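 HEK293T PR-UAS-bla reporter cells in charcoal-stripped serum (2%) received compound after a 6 hr settling period, followed by R5020 agonist at 1 nM final; 16 hr incubation preceded the FRET substrate step and fluorescence measurement.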
On the % scale 0 is the no-effect control and ±100 the full control effect.

Chain of Thyrotropin receptor (Homo sapiens) (P16473 whole entry, looked up): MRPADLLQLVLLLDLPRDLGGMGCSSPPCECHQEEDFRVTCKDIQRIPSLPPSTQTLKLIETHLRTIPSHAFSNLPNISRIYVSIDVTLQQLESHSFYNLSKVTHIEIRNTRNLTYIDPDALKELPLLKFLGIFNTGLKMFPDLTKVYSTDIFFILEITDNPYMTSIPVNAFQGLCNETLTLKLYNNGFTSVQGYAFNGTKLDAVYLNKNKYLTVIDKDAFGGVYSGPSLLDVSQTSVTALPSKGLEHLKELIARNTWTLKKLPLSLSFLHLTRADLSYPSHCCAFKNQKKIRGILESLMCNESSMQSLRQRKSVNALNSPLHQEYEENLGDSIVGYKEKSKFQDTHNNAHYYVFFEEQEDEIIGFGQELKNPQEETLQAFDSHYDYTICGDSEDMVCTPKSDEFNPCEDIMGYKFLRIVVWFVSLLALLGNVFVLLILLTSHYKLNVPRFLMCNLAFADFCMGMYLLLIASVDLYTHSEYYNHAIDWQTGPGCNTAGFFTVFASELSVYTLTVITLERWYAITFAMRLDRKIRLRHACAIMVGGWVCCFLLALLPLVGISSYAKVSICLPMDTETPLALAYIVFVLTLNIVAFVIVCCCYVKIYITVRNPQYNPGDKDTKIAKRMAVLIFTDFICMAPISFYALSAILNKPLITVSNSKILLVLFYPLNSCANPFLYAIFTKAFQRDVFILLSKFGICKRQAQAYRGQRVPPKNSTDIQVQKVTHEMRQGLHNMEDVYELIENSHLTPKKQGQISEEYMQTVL
Chain of Thyrotropin-releasing hormone receptor (Homo sapiens) (P34981 whole entry, looked up): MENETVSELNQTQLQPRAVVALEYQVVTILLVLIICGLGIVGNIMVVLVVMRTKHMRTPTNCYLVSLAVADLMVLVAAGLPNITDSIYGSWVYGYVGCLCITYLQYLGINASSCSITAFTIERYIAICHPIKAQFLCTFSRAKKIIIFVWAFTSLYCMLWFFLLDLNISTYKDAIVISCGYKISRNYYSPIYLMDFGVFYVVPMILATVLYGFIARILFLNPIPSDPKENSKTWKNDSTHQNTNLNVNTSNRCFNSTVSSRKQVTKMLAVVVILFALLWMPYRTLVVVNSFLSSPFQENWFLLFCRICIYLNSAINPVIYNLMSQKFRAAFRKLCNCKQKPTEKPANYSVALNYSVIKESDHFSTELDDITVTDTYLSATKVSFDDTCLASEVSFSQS
Chain of Progesterone receptor (Homo sapiens) (P06401 whole entry, looked up): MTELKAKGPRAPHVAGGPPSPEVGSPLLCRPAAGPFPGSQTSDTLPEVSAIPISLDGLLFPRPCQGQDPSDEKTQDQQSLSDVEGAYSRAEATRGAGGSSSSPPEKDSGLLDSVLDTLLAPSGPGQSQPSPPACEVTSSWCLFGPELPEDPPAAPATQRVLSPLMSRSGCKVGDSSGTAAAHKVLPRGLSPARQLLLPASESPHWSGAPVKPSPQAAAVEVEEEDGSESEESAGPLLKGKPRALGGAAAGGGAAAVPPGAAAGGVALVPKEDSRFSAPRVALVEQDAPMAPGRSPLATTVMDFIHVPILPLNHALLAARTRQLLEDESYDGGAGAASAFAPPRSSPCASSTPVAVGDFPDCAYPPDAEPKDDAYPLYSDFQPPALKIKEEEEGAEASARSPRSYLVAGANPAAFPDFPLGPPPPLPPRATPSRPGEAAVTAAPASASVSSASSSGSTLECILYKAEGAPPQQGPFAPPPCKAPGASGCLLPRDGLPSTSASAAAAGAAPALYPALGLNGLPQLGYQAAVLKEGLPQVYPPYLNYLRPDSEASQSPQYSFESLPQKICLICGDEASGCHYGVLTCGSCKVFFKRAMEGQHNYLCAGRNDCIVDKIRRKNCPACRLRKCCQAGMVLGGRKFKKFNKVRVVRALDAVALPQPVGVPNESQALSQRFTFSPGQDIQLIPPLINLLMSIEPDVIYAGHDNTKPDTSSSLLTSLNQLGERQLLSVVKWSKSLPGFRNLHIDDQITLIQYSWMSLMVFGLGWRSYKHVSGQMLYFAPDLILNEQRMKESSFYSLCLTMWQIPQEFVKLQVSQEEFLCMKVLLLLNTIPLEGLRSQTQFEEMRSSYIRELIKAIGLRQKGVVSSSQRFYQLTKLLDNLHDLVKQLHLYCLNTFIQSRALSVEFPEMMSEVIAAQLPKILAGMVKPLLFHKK
Chain of Estrogen receptor (Homo sapiens) (P03372 whole entry, looked up): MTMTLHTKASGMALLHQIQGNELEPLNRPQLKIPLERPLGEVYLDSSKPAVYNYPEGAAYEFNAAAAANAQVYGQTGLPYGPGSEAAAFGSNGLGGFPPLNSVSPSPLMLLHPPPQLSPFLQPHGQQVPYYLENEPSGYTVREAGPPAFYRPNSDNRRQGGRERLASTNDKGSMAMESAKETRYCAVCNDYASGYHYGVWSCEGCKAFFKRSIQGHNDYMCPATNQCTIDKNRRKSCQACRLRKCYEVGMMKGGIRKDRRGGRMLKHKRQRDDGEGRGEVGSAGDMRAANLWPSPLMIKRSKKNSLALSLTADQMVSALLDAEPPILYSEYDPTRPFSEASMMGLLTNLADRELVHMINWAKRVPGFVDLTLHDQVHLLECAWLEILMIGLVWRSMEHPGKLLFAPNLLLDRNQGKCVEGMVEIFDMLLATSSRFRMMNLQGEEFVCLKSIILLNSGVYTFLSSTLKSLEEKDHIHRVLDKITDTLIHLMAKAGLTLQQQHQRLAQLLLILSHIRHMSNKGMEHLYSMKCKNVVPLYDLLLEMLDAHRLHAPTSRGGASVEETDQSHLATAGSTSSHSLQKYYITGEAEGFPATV

O=C(Nc1ccccc1SSc1ccccc1NC(=O)c1ccccc1)c1ccccc1
inactive: Potency [1] | Potency [2] | Potency [3] | Potency [4] | Potency [5] | Potency [6] | Potency [7] | Potency [8] | Potency [9] | outcome [10] | Potency [11] | Potency [12] | Potency [13]

CCCCCCCCCCCC[N+](C)(C)C
active: Potency [14] 13.6 µM and 9.69 µM and 13.7 µM | Potency [15] 60.9 µM | Potency [1] 68.6 µM | Potency [5] 54.5 µM
inactive: Potency [3] | Potency [4] | Potency [6] | Potency [8] | Potency [9] | Potency [11] | Potency [12]

CN(C)c1ccc2nc3ccc(=[N+](C)C)cc-3sc2c1
inactive: Potency [2] | Potency [6] | Potency [7] | Potency [16] | Potency [8] | Potency [9] | outcome [10] | Potency [11] | Potency [12]
active: Potency [14] 3.3 µM and 6.86 µM and 4.22 µM | Potency [15] 2.08 µM and 27.3 µM and 3.76 µM | Potency [5] 33 µM and 27.3 µM and 15 µM | Potency [13] 1.86 µM and 9.69 µM and 10.6 µM

Nc1cc(S(=O)(=O)O)cc2cc(S(=O)(=O)O)cc(O)c12
active: Potency [5] 48.3 µM and 30.6 µM
inactive: Potency [1] | Potency [6] | Potency [17] | Potency [7] | Potency [8] | outcome [10] | Potency [11] | Potency [12]
inactive and 27.3 µM (active): Potency [14]
inactive and 4.33 µM (active): Potency [15]

CC[C@H]1CN2CCc3cc(OC)c(OC)cc3[C@@H]2C[C@@H]1C[C@H]1NCCc2cc(OC)c(OC)cc21
inactive: Potency [15] | Potency [1] | Potency [6] | Potency [7] | Potency [16] | Potency [8] | outcome [10]
active: Potency [14] 194 nM | Potency [5] 38.7 µM | Potency [17] 0.772 µM | Potency [13] 24.4 nM and 10.6 nM

CC(C)(C)NCC(O)c1cc(O)cc(O)c1 (stereo not drawn)
inactive: Potency [14] | Potency [1] | Potency [4] | Potency [5] | Potency [6] | Potency [17] | Potency [7] | Potency [16] | Potency [8] | outcome [10] | Potency [11] | Potency [12] | Potency [13]
active: Potency [3] 2.03 µM

NC(Cc1ccc(Cl)cc1)C(=O)O (stereo not drawn)
inactive: activity change, negative = cytotoxicity [14] 4.35% [at 0.35 µM] | activity change, negative = cytotoxicity [1] -0.284% [at 0.349 µM] | activity change, negative = inhibition [4] 0.481% [at 0.349 µM] | activity change, negative = cytotoxicity [5] 2.8% [at 0.349 µM] | activation [6] -4.74% [at 0.349 µM] | activity change, negative = inhibition [17] -0.261% [at 0.348 µM] | activity change, negative = cytotoxicity [16] -7.43% [at 0.349 µM] | viability change, negative = cytotoxic [8] 4.44% [at 0.29 µM] | activity change, negative = cytotoxicity [9] -10.5% [at 0.29 µM] | activation [10] 0.242% [at 0.29 µM] | activity, negative = inhibition [11] -6.16% [at 0.194 µM] | activation [12] 0.0344% [at 0.218 µM] | activity change, negative = cytotoxicity [13] 6.84% [at 0.349 µM]

COc1ccc(CCN(C)CCCC(C#N)(c2ccc(OC)c(OC)c2)C(C)C)cc1OC (stereo not drawn)
inactive: Potency [15] | Potency [1] | Potency [16] | Potency [9] | Potency [11] | Potency [12]
active: Potency [4] 43.2 µM | Potency [5] 30.6 µM

COc1ccc(CCN2CCC(Nc3nc4ccccc4n3Cc3ccc(F)cc3)CC2)cc1
inactive: Potency [3] | Potency [6] | outcome [10] | Potency [11] | Potency [12]
31.3 µM (active) and inactive: Potency [4]
39.4 µM (active) and inactive: Potency [5]
active: Potency [14] 17.6 µM and 21.1 µM | Potency [1] 9.9 µM and 21.1 µM | Potency [17] 18.8 µM | Potency [7] 17.6 µM and 23.7 µM | Potency [16] 14 µM | Potency [8] 39.8 µM | Potency [9] 44.6 µM | Potency [13] 3.94 µM and 13.3 µM

CCN(CC)c1ccc2c(C)cc(=O)oc2c1
inactive: Potency [14] | Potency [1] | Potency [2] | Potency [3] | Potency [4] | Potency [5] | Potency [7] | Potency [16] | Potency [8] | Potency [11] | Potency [12] | Potency [13]
active: Potency [6] 30.9 µM and 34.4 µM

Nc1ccc2cc3ccccc3cc2c1
inactive: Potency [14] | Potency [1] | Potency [3] | Potency [4] | Potency [5] | Potency [7] | Potency [16] | Potency [8] | Potency [9]
active: Potency [2] 1.75 µM and 13.7 µM

Cc1cccc2n[nH]nc12
inactive: Potency [14] | Potency [15] | Potency [1] | Potency [4] | Potency [5] | Potency [6] | Potency [17] | Potency [7] | Potency [16] | Potency [8] | Potency [9] | outcome [10] | Potency [11] | Potency [12] | Potency [13]

NNCCc1ccccc1
inactive: Potency [14] | Potency [15] | Potency [1] | Potency [4] | Potency [5] | Potency [6] | Potency [17] | Potency [16] | Potency [8] | Potency [9] | outcome [10] | Potency [11] | Potency [12] | Potency [13]

CCCCC/C=C/CC1CC(=O)OC1=O (stereo not drawn)
inactive: Potency [14] | Potency [1] | Potency [2] | Potency [3] | Potency [4] | Potency [5] | Potency [6] | Potency [17] | Potency [16] | Potency [8] | outcome [10] | Potency [11] | Potency [12] | Potency [13]

CC[C@]1(O)C[C@@H]2CN(CCc3c([nH]c4ccccc34)[C@@](C(=O)OC)(c3cc4c(cc3OC)N(C)[C@H]3[C@@](O)(C(=O)OC)[C@H](OC(C)=O)[C@]5(CC)C=CCN6CC[C@]43[C@@H]65)C2)C1
inactive: Potency [14] | Potency [15] | Potency [1] | Potency [3] | Potency [4] | Potency [6] | Potency [8] | Potency [9] | outcome [10] | Potency [11] | Potency [12]
active: Potency [5] 10.6 µM | Potency [13] 15 µM and 26.6 µM
